An excerpt weighted towards active compounds, which were near 7.5% of everything screened.
TSHR antag: Antagonists of the Thyroid Stimulating Hormone Receptor: HTS campaign; Thyrotropin receptor (Homo sapiens), P16473; TSHR-expressing cells, TSH-stimulated cAMP HTRF, 2 h; hits give low values; activity change, negative = inhibition, % at 11.5 µM; 0.2% of 330,000 active; AID 504810, 2011;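 active means activity change below a set negative limit, meaning inhibition stronger than a set level, cut at about -70% in these data; inconclusive means activity change between two set negative limits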
Target sequence (P16473 whole entry, looked up): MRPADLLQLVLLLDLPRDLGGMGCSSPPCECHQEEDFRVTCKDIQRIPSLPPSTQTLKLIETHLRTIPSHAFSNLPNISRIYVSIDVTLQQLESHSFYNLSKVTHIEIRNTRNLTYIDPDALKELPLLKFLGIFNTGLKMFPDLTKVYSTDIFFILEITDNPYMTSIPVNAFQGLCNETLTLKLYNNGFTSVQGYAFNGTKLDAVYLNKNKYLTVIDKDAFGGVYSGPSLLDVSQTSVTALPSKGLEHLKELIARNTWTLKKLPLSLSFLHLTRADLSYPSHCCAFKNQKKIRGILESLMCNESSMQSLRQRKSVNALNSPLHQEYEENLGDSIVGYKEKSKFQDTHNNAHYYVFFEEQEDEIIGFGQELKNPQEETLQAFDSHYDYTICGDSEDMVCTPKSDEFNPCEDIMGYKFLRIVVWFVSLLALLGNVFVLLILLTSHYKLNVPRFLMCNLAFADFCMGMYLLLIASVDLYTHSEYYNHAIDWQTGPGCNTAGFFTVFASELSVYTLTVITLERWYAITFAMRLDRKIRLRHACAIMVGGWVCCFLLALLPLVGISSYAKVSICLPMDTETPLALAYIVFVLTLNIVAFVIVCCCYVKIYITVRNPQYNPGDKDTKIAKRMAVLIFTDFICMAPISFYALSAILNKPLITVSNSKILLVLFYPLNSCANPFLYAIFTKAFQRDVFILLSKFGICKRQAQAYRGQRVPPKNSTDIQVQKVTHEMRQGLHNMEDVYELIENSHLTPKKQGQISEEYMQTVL
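Cell-based HTRF cAMP assay; TSHR cells + compound, TSH EC80 (4nM final), 2 h, 37 deg C. Lysis with anti-cAMP cryptate and cAMP-d2, 30 min RT, read 665/620 nm.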
VP16 counter: VP16 counterscreen qHTS for inhibitors of ROR gamma transcriptional activity; Drosophila S2 Gal4-VP16 UAS-luciferase, luminescence, 20 h; Potency, µM (titrated, usually from 53.6 µM), inactives show at the highest dose activity, negative = inhibition, actives largely listed as inhibitors; 3.5% of 310,000 active; AID 2546, 2010;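 further: Gal4-VP16 expression switched on by copper sulfate through the metallothionein promoter; potency means the concentration at half of the fitted maximal effect; nearly all actives have a fitted effect of over 50% in size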
ELG1 repair inh: qHTS screen for small molecules that inhibit ELG1-dependent DNA repair in human embryonic kidney (HEK293T) cells expressing luciferase-tagged ELG1; HEK293T ELG1-luciferase reporter, luminescence, 16 h; DNA damage induced by 5-fluorouridine; AID 504467, 2011; 2.3% of 330,000 active; Potency, µM (top dose mostly 46.1 µM), for inactives: at the highest dose activity change, negative = inhibition, actives largely listed as inhibitors; further: potency means the concentration at half of the fitted maximal effect; nearly all actives have a fitted effect of over 55% in size
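DMSO vehicle served as the neutral condition. Each well held 2,000 cells given 5-fluorouridine plus compound; after 16 hr at 37 °C/5% CO2, ONE-Glo was added and luciferase measured 30 min later.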
B2AR arrestin: qHTS assay of beta-arrestin-biased ligands of beta2-adrenergic receptor | Potency, µM (titrated, usually from 46.1 µM), for the others: at the highest dose activation, hits mostly activators | 0.02% of 330,000 active | Beta-2 adrenergic receptor (Homo sapiens), P07550 | beta-arrestin recruitment to beta2AR, cell-based reporter | AID 492947, 2010;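 further: potency means the concentration at half of the fitted maximal effect; 0% = DMSO controls and full agonism = EC100 isoproterenol or metaproterenol; nearly all actives have a fitted effect of over 65% in size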
RORg inh: qHTS for inhibitors of ROR gamma transcriptional activity; Nuclear receptor ROR-gamma (Mus musculus), P51450; Drosophila S2 Gal4-RORgamma UAS-luciferase reporter, 20 h; Potency, µM (top dose mostly 53.6 µM), inactives show at the top dose activity change, negative = inhibition, actives largely listed as inhibitors; 5.4% of 310,000 active; further: potency means the concentration at half of the fitted maximal effect; nearly all actives have a fitted effect of over 60% in size
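Stably transfected Drosophila Schneider cells are the test system, with ROR gamma fused to Gal4 and luciferase under UAS control; luminescence is read after 20 hr of 700 uM copper sulfate induction at ambient temperature.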
* hit, by the source's call. Unless noted, the call rests on the fitted dose curve; in most records, active means well fitted curve in the direction sought with a large enough effect; inconclusive means small, poorly fitted or top-dose-only effect, or another doubt; inactive means no such curve, though single readings can be large; an effect the other way counts as inactive or inconclusive. Unless noted, on the % scale 0 is the no-effect control and ±100 the full control effect.

`Cc1ccc(C)c(N2CCN(C(=O)c3ccc(CS(=O)(=O)c4ccccc4C)o3)CC2)c1` gave TSHR antag -16, VP16 counter 3%, ELG1 repair inh 26µM*, B2AR arrestin 0% and RORg inh -16%.
For COc1cccc(/C=N/NC(=O)c2ccc(-c3ccccc3)cc2)c1O the results were TSHR antag -2, VP16 counter 3.2µM*, ELG1 repair inh inconclusive, B2AR arrestin 0% and RORg inh 0.71µM*.
`Cc1cccc(C(=O)NC(=S)Nc2ccc(S(=O)(=O)N3CCCCC3)cc2)c1` gave TSHR antag -30, VP16 counter 10µM*, ELG1 repair inh inconclusive, B2AR arrestin 0% and RORg inh 14µM*.
O=C1CC(Sc2cccs2)C(=O)N1c1ccccc1 (centres undefined) was read as TSHR antag 1, VP16 counter 7.9µM*, ELG1 repair inh 14%, B2AR arrestin -1% and RORg inh 4.5µM*.
For CC12CCC=CC1C(c1ccc(F)c(Br)c1)N(Cc1ccccc1)C2=O (centres undefined) the results were VP16 counter 28% and RORg inh 15%.
Screening Fc1cccc(NC(=S)NNc2c3ccccc3nc3ccccc23)c1 returned TSHR antag 13, VP16 counter -12%, ELG1 repair inh inconclusive, B2AR arrestin 0% and RORg inh 10%.
Screening Cn1c(=S)n(/N=C/c2ccc3c(c2)OCO3)c2ccccc21 returned TSHR antag -15, VP16 counter 21%, ELG1 repair inh inconclusive, B2AR arrestin -1% and RORg inh 11µM*.
For C(=Nc1ccc(Nc2ccccc2)cc1)c1ccc2ccccc2c1 the results were TSHR antag 1, VP16 counter 13µM*, ELG1 repair inh -17%, B2AR arrestin 4% and RORg inh inconclusive.
`CCc1ccc(-c2cc(C(=O)NCc3ccccn3)c3ccccc3n2)cc1` gave TSHR antag 19, VP16 counter inconclusive, ELG1 repair inh inconclusive, B2AR arrestin 2% and RORg inh inconclusive.
For CC(=O)c1ccc(NC(=O)CC2Nc3cccc4cccc(c34)NC2=O)cc1 (centres undefined) the results were TSHR antag -1, VP16 counter -4%, ELG1 repair inh 21µM*, B2AR arrestin 0% and RORg inh 8%.
Cc1ccc(/C=N/NC(=O)C(=O)N/N=C/c2ccc(C)o2)o1 was read as TSHR antag -4, VP16 counter -1%, ELG1 repair inh 17%, B2AR arrestin 0% and RORg inh -2%.
Cc1nc(NC(=O)c2ccccc2)sc1Cc1ccc2c(c1)OCO2 was read as TSHR antag -25, VP16 counter inconclusive, ELG1 repair inh -14%, B2AR arrestin 0% and RORg inh 13µM*.
CCN(CC(=O)NCc1ccc(F)cc1)Cc1nc2cc(Cl)ccc2c(=O)[nH]1 was read as TSHR antag -18, VP16 counter inconclusive, ELG1 repair inh -16%, B2AR arrestin 0% and RORg inh 7%.
For CC1(C)CC(=O)C=C(NCCN2CCN(C(=S)Nc3ccccc3)CC2)C1 the results were TSHR antag 3, VP16 counter -8%, ELG1 repair inh 7%, B2AR arrestin -1% and RORg inh 4%.
Screening COc1cc(NC(=O)Cn2cnc3c(SC)nc(N)nc32)cc(OC)c1OC returned TSHR antag -9, ELG1 repair inh 5% and B2AR arrestin 6%.
For COC(=O)CC1C(=O)NCCN1C(=O)c1sc2ccccc2c1Cl (centres undefined) the results were TSHR antag 3, VP16 counter -2%, ELG1 repair inh 2%, B2AR arrestin 0% and RORg inh -26%.
Screening COCC(=O)Nc1cc(Sc2ccccc2)ccc1N=C(NC(=O)OC)NC(=O)OC returned VP16 counter -9% and RORg inh 30%.
Screening CN(C)S(=O)(=O)c1cccc(NC(=S)Nc2ccc3cn[nH]c3c2)c1 returned TSHR antag 10, VP16 counter -13%, ELG1 repair inh -5%, B2AR arrestin 1% and RORg inh 6%.
`CCN1C(=O)c2cccc3c(S(=O)(=O)Nc4ccc(OC)cc4OC)ccc1c23` gave TSHR antag -1, VP16 counter 18µM*, ELG1 repair inh inconclusive, B2AR arrestin 2% and RORg inh inconclusive.
Cc1ccc(-c2nnn(CC(=O)NC(=O)NC3CCCCC3)n2)cc1 was read as TSHR antag -12, ELG1 repair inh -13% and B2AR arrestin -1%.
O=C(N/N=C/c1cccc(C(F)(F)F)c1)c1ccccc1O was read as TSHR antag -7, VP16 counter inconclusive, ELG1 repair inh 20%, B2AR arrestin -1% and RORg inh 10µM*.
Screening CCCOc1ccc(-c2cn3ccccc3n2)cc1 returned TSHR antag 2, VP16 counter inconclusive, ELG1 repair inh inconclusive, B2AR arrestin 0% and RORg inh 4.5µM*.
C=C1CCN(C(CC(C)C)C(=O)NCc2ccc(OC)cc2)S(=O)(=O)c2ccccc21 (centres undefined) was read as VP16 counter -22% and RORg inh 3%.
Screening CN=c1scc(C)n1/N=C/c1ccc(O)c(O)c1O returned TSHR antag -11, VP16 counter 7.1µM*, ELG1 repair inh inconclusive, B2AR arrestin 0% and RORg inh 2.2µM*.
`CC(Cc1ccccc1)NC(=S)CN1CCCC1=S` (centres undefined) gave TSHR antag -11, VP16 counter inconclusive, ELG1 repair inh inconclusive, B2AR arrestin 0% and RORg inh 8.9µM*.
For O=C(NNC1=C(C(=O)C(F)(F)F)CCC1)c1cccc(Cl)c1 the results were TSHR antag 1, VP16 counter inconclusive, ELG1 repair inh inconclusive, B2AR arrestin 0% and RORg inh inconclusive.
`c1cc(OCC2CO2)cc(OCC2CO2)c1` (centres undefined) gave VP16 counter -1% and RORg inh -17%.

Compound activity deposited in PubChem by National Center for Advancing Translational Sciences (NCATS).
